DAX1 inh-1 – DAX1 (NR0B1) inhibitors on StAR promoter, primary screen, cell-based, luminescence, SF-1 (NR5A1), full-length DAX-1; HEK293T StAR-luciferase reporter, SF-1/DAX-1 repression relief; inhibition, % at 6.8 µM; 370,000 tested, 1.1% active;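 active = inhibition above the mean over all tested compounds plus 3 SD, cut at about 3.6% in these data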;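 also: higher inhibition means more luminescence from relief of DAX-1 repression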
DAX1 inh-2 – DAX1 (NR0B1) inhibitors, primary screen, cell-based, HEK293, Gal4-DAX1, luciferase luminescence; Nuclear receptor subfamily 0 group B member 1 (Homo sapiens), P51843; HEK293 Gal4-DAX1 luciferase reporter; inhibition, % at 6.75 µM; 340,000 tested, 0.99% active; AID 504766, 2011;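 active = inhibition above the mean over all tested compounds plus 3 SD, cut at about 4.2% in these data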;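 also: inhibition shows as a rise in luminescence from relieved DAX1 repression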
Target sequence (P51843 207-470 limits assumed): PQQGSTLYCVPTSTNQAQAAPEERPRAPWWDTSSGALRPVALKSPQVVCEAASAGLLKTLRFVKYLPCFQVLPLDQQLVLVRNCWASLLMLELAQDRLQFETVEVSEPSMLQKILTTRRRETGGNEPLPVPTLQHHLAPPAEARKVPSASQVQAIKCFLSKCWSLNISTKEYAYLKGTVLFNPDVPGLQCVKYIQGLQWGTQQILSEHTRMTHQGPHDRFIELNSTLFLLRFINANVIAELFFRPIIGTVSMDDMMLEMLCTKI
hgDAF12 agonist – H. glycines DAF-12 receptor agonists, primary screen, cell-based, luminescence, HEK293, GAL4 fusion, UAS-luciferase; activation, % at 6.8 µM; 370,000 tested, 1.8% active; HEK293 GAL4-hgDAF12 UAS-luciferase reporter, agonist luminescence; normalized to butyrate control; AID 687014, 2013;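 active = activation above a cutoff set at the mean of all screened compounds plus 3 SD, cut at about 10% in these data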
hcDAF12 agonist – H. contortus DAF-12 nuclear receptor activators, primary screen, cell-based, luminescence, HEK293, lit1-tk-luc reporter. activation, % at 6.8 µM. AID 652067, 2013. HEK293 hcDAF-12 lit1-tk-luc reporter; 0% DMSO, 100% Δ7-dafachronic acid. 370,000 tested, 1.4% active;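 active = activation above the mean of all tested compounds plus 3 SD, cut at about 5.5% in these data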
FXN GAA850 act – FXN promoter activators, primary screen, cell-based, luciferase luminescence, HEK293 lucGAA850. 360,000 tested, 0.56% active. AID 540364, 2011. HEK293 lucGAA850 FXN promoter luciferase reporter, 24 h; percent of 10 µM SAHA response. activation, % at 6 µM;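 active = activation above the average of all compounds screened plus 3 SD, cutoff fixed separately per campaign, cut at about 7.5% in these data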
ssDAF-12 act – S. stercoralis DAF-12 nuclear receptor activators, primary screen, cell-based, luminescence, HEK293, GRIP1 co-expression, lit1-tk-luc; HEK293 ssDAF-12/GRIP1 lit1-tk-luc reporter; % of 3 µM dafachronic acid response; Nuclear hormone receptor DAF-12 (Strongyloides stercoralis); 370,000 tested, 1% active; AID 652126, 2013; activation, % at 6.8 µM;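 active = activation above the mean over all tested compounds plus 3 SD, cut at about 0.9% in these data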
Of the large screens only hits and unclear results are named; the others gave an inactive call. A selection: hits, their analogues and other compounds. The true share with any hit is near 4.5%.

CCOc1ccc(NC(=O)C(Cc2ccccc2)N2C(=O)c3cccc4cccc(c34)C2=O)cc1 (stereo unspecified)	hcDAF12 agonist 6.0 (no result: DAX1 inh-2)
COc1ccc(C2NCCc3c2[nH]c2ccccc32)cc1CSc1nc2ccccc2s1 (stereo unspecified)	hcDAF12 agonist 5.7
CCCCc1nc2cc(C(=O)N3CCCCC3C(=O)OC)ccc2o1 (stereo unspecified)	DAX1 inh-1 4.2, hgDAF12 agonist 12
O=C(Nc1nnc([C@H]2C[C@H](O)[C@@H](CO)O2)s1)c1cccc(C(F)(F)F)c1	none (no result: DAX1 inh-2)
Cc1cc(NC(=S)NC(=O)/C=C/c2ccc(S(=O)(=O)N3CCOCC3)cc2)ccc1Br	ssDAF-12 act 3.9
COc1cc(SC)ccc1C(=O)Nc1c(C)cccc1C	none
Cc1nn(C)c(C)c1/C=C/C(=O)c1cccs1	none
CC(C)CC(C)NC(=O)c1ccc(C(F)(F)F)cc1 (stereo unspecified)	DAX1 inh-2 4.7
O=C(N/N=C1\CCCCc2ccccc21)c1ccccn1	hgDAF12 agonist 12
COc1ccccc1C/C(N)=N/OC(=O)COc1ccc(C)cc1	none
CCNC(=O)N1C[C@H]2CON(C)[C@H]2C[C@H]1c1ccccc1Br	none
O=C(CNC(=O)c1ccc(Cl)cc1)OCc1nc2ccccc2s1	hcDAF12 agonist 6.2
C=CCC(=O)NC(C)c1cnn(-c2ccccc2C)c1C (stereo unspecified)	ssDAF-12 act 1.0
CCOC(=O)C1C(c2cccnc2)NC(=O)NC1(O)C(F)(F)F (stereo unspecified)	none
COc1ccc(OCC(=O)Nc2ccc(N3CCN(Cc4ccccc4F)CC3)cc2)cc1	none
Clc1ccccc1-c1nc2ccccc2[nH]1	none
O=C(NN=C1CCCCCC1)c1ccncc1	none
Cc1ccc(Sc2ccc(CO)cc2[N+](=O)[O-])cc1	ssDAF-12 act 11
COCCN(C[C@@H]1[C@H](c2ccccc2)[C@H](CO)N1c1nc(C)c(C)s1)S(=O)(=O)c1ccccc1[N+](=O)[O-]	none (no result: DAX1 inh-2, FXN GAA850 act)
Cc1cc(C)cc(NC(=O)N2CCCN(c3c(Cl)cncc3Cl)CC2)c1	ssDAF-12 act 1.8
CN(C)c1ccc(/C=N/NC(=O)c2sccc2-n2cccc2)cc1	hgDAF12 agonist 10.8
O=c1cc(Cl)[nH]c(=O)n1CCNc1ncc(C(F)(F)F)cc1Cl	hgDAF12 agonist 11.1
Cc1ccc(-c2nnc(Cc3ccc([N+](=O)[O-])cc3)o2)cc1	hgDAF12 agonist 12
Cn1c(=O)oc2cc(S(=O)(=O)N3CCN(c4cccc(C(F)(F)F)c4)CC3)ccc21	none (no result: DAX1 inh-2, FXN GAA850 act)
O=C(NCCCn1ccnc1)c1ccc(Cl)cc1[N+](=O)[O-]	none
Cc1ccc(C)c(NC(=S)NNC(=O)c2csc3c2CCCC3)c1	none
CCN1CCN(C(=O)C2CCCN(S(=O)(=O)c3cccc4nsnc34)C2)CC1 (stereo unspecified)	none
O=C1CCC(=O)c2oc3ccccc3c2N1	none
CC1(c2nnnn2Cc2ccccc2)CCCC(=O)N1Cc1cccs1 (stereo unspecified)	none (no result: DAX1 inh-2, FXN GAA850 act)
CCn1c(SCC(=O)Nc2ccccc2C)nc2nc3c(cc2c1=O)COC(C)(C)C3	DAX1 inh-2 5.5
Nc1ncnc2c1ncn2C1C=C(CO)C(O)C1O (stereo unspecified)	DAX1 inh-2 7.6 (no result: DAX1 inh-1, hgDAF12 agonist, hcDAF12 agonist, ssDAF-12 act)
CC(=O)c1cnc(Nc2cccc(Cl)c2Cl)s1	hgDAF12 agonist 13
O=C(CSc1nnc(-c2cccnc2)n1-c1ccc(Cl)cc1)Nc1ccc(S(=O)(=O)Nc2nccs2)cc1	none (no result: DAX1 inh-2, FXN GAA850 act)
C[C@H](Cc1ccccc1)Nc1ncnc2c1ncn2[C@@H]1O[C@H](CO)[C@@H](O)[C@H]1O	DAX1 inh-1 3.8
CCN1CCN(c2nnc(-c3ccccc3)c3ccccc23)CC1	none
CC(NC(=O)c1ccc2ccccc2n1)c1ccccc1 (stereo unspecified)	DAX1 inh-2 5.4
COc1ccc(CNC(=O)c2cccc(N3CCCC3=O)c2)cc1	ssDAF-12 act 1.2
Cc1ccc(-c2ccnc3c(Cl)c(C)nn23)cc1	none
Cc1sc2ncnc(N/N=C/c3ccc(O)cc3)c2c1C	none
COC(=O)C(NC(C)=O)(Nc1ccc(C)cn1)C(F)(F)F (stereo unspecified)	DAX1 inh-2 4.2
O=C(OCc1ccccc1)[C@H](Cc1ccccc1)NC(=O)[C@@H]1CC=C[C@@H]2CCN(C3CCCCC3)C(=O)[C@@H]21	none (no result: DAX1 inh-1, DAX1 inh-2, FXN GAA850 act)
NC(=O)C1CCN(CC(O)COc2ccc(-c3ccccc3)cc2)CC1 (stereo unspecified)	DAX1 inh-2 5.6
COc1ccc(NC(=O)c2ccccc2O)c(OC)c1	hcDAF12 agonist 5.8
N#CCCn1cc(/C=C/C(=O)O)c(-c2ccc(F)cc2)n1	DAX1 inh-2 5.4
O=C(NCc1ccccc1)c1ccc(Cl)cc1[N+](=O)[O-]	none
CN1C(=O)[C@@](O)(c2cccn2C)c2cc(Cl)ccc21	ssDAF-12 act 0.9 (no result: DAX1 inh-2, FXN GAA850 act)
CCN(CC)C(=S)SCC(=O)c1ccccc1	hgDAF12 agonist 11
COc1cccc(NC(=O)CN(C)C(=O)c2cc3c(s2)CCCC3)c1	DAX1 inh-1 3.7
O=C(NCC(=O)N(CC1CCCO1)C(C(=O)NC1CCCCC1)c1ccccc1)c1cccs1 (stereo unspecified)	none
O=C(c1ccc(S(=O)(=O)c2ccccc2Cl)c([N+](=O)[O-])c1)N1CCCCCC1	none
O=C(Nc1ccc(Cl)c(Cl)c1)N[C@@H]1CC[C@@H](CCn2cc(C3CCCCC3)nn2)O[C@@H]1CO	none (no result: DAX1 inh-2, FXN GAA850 act)
O=C(CCN1C(=O)/C(=C\c2cccc(Br)c2)SC1=S)NCCCN1CCOCC1	hcDAF12 agonist 6.0
COC(=O)c1ccc2c(C3(c4c[nH]c5ccccc45)CCN(C(=O)OC(C)(C)C)CC3)c[nH]c2c1	none (no result: DAX1 inh-2, FXN GAA850 act)
Cn1cccc1/C=N/NC(=O)c1ccccn1	DAX1 inh-1 3.7, hgDAF12 agonist 12
O=C(Nc1ccc(Cl)cc1)c1csc([C@@H]2C[C@H](O)[C@@H](CO)O2)n1	none (no result: DAX1 inh-2)
CC(=O)c1cccc(NC(=O)c2cc3ccccn3n2)c1	DAX1 inh-1 3.7
NC(=O)NC(=O)COC(=O)CCCSc1nc2ccccc2s1	none
CCc1ccccc1Nc1nc(N)nc(COC(=O)c2cccn2C)n1	none
CCN(CCc1ccccc1)c1ccc2c(c1)C1CC2CCN1C(=O)OCc1ccccc1 (stereo unspecified)	ssDAF-12 act 1.6
Cc1c(NC(=O)COC(=O)c2ccc[nH]c2=O)c(=O)n(-c2ccccc2)n1C	DAX1 inh-2 5.3
C[C@@H]1CCN(C2CC2)S(=O)(=O)c2c(cccc2N2CC[C@@H](O)C2)O1	none (no result: DAX1 inh-2, FXN GAA850 act)
CCC(=O)Nc1nc2ccc3sc(C)nc3c2s1	none
CC(=O)Nc1ccc2nc3ccccc3nc2c1	none
